ChEMBL document CHEMBL3988442, “University of Dundee, Small-Polar-MMV Screening Library” (2021)
Out of some 48,000 compounds screened, about 13,000 (27%) showed an effect of 50% or more. This is one part of the list.

tested on: Wolbachia pipientis; test: Anti-Wolbachia Cell-Based Screen; format: functional; design: scale not given: in the data most compounds retested in dose-response had high values; settings: 5 µM

| SMILES | Percent Effect [%] |
| --- | --- |
| Cc1nn(C)c(N(C)C)c1CNCc1cccnc1N(C)C | 64.69 |
| Cc1ccc(NC2CCCN(C3Cc4ccccc4C3)C2)nn1 (stereo not drawn) | -17.09 |
| Cn1ncc(Cl)c1C(=O)NCCN1CCC(O)(c2ccc(F)cc2)CC1 | 129.2 |
| CCC(NC1CSCCSC1)c1ccc(S(C)(=O)=O)cc1 (stereo not drawn) | 107.2 |
| O=C(NCC(O)c1ccc(F)cc1F)c1ccccc1 (stereo not drawn) | 4.07 |
| Cc1c[nH]nc1C1CCN(C(=O)CC2CCCC2)C1 (stereo not drawn) | 140.5 |
| CC(C)SCC(=O)N1Cc2cnc(-c3ccccc3)nc2C1 | 3.989 |
| O=C1COC2(CCN(c3ncccn3)CC2)CN1c1ccsc1 | 18.21 |
| CCOc1nnc(CNC2CCCN(c3ccc(C)nn3)C2)s1 (stereo not drawn) | 6.809 |
| O=C(NCCCc1ccco1)c1ccc(N2CCOCC2)cc1 | -6.417 |
| CC(=O)N1CCC(N2CCOC[C@H]2c2nc(-c3ccc(Cl)s3)c[nH]2)CC1 | -14.52 |
| COC1CCN(C(=O)Cn2cccc(C(F)(F)F)c2=O)C1 (stereo not drawn) | -0.2293 |
| CN(C)CCO[C@H]1C[C@@H](O)C12CCN(c1cnccn1)CC2 | 0.5833 |
| Cc1cc(C)c2nc(CN3C[C@H](CCO)[C@@H](N)C3)cc(O)c2c1 | -3.113 |
| Cn1cc(N2CC3(COCCN(Cc4ccsc4)C3)OCC2=O)cn1.O=C(O)C(F)(F)F (stereo not drawn) | -6.124 |
| Cc1ccc(C2(CN3CCN(Cc4cncn4C)CC3)CC2)cc1.Cl | 158.8 |
| O=C(NC1CCCC1)[C@H]1CC[C@@H]2[C@@H](CCN2c2ncc(F)cn2)O1.O=C(O)C(F)(F)F | 6.364 |
| O=C(c1cccnc1N1CCOC(c2ccc(Cl)cc2)C1)N1CCCC1 (stereo not drawn) | 19.68 |
| O=C(C1CC1)N1CC[C@@H]2[C@H](CC1)N(Cc1cccnc1)CCS2(=O)=O.O=C(O)C(F)(F)F.O=C(O)C(F)(F)F | 101.3 |
| CCc1oc(C(=O)N2CCC(N(CC)C(C)=O)C2)cc1CN(CC)CC (stereo not drawn) | 93.17 |
| Cc1cnc(N2CC3(CCN(C(=O)c4cccnc4)C3)C2)nc1.O=C(O)C(F)(F)F | -3.598 |
| Cc1nc[nH]c1CN(C)CC1CCCN(CCc2ccc(Cl)cc2)C1 (stereo not drawn) | -5.725 |

| SMILES | Percent Effect [%] |
| --- | --- |
| Cc1ccoc1C(=O)N1C[C@@H]2COC[C@]2(CNS(C)(=O)=O)C1 | 15.9 |
| CCc1ncc(C(=O)NCCNc2ncnc3sccc23)s1 | -14.73 |
| CC(=O)N(C)CC(=O)Nc1cnc(-n2ccnc2)nc1 | 3.406 |
| O=C(NCc1ccccc1-n1cccn1)N1CCN2CCCCC2C1 (stereo not drawn) | -0.3123 |
| CN(Cc1ccc(F)cc1)CC1(O)CCN(C(=O)c2cccs2)C1 (stereo not drawn) | 131.3 |
| Cc1cccc(S(=O)(=O)N2Cc3c(CN(C)C)nn(C)c3C2)c1 | -7.774 |
| COc1ncccc1CNC(=O)N1CCC(CNC(C)=O)CC1 | 18.77 |
| CCOC(=O)CCCc1ccc2c(c1)CC(=O)N2 | 6.435 |
| CCN(Cc1ccc(C#N)cc1F)C(=O)C(C)(C)C | 4.691 |
| NC(=O)C1CCN(C(=O)CCSCc2ccc(Cl)c(Cl)c2)CC1 | 148.4 |
| Cc1nn(C)c2c(N(C)Cc3cccs3)nc(C3CC3)nc12 | 84.71 |
| COc1ccc(C)cc1-c1[nH]c2ccccc2c1C(=O)O | 86.15 |
| COc1ccc(-c2nc(CN3CCCC(OC)C3)c(C)o2)c(F)c1 (stereo not drawn) | 6.893 |
| CCc1nc(CN2CCCC(NCc3nnc(C4CC4)n3C)C2)no1 (stereo not drawn) | 109.6 |
| O=C(Cc1cccc(F)c1F)NS(=O)(=O)c1ccc(Cl)cn1 | 3.295 |
| O=c1[nH][nH]cc1-c1ccnc(NCCc2cccc(O)c2)n1 | 135 |
| CC(C)CNC(=O)CCN1C(=O)CCc2cc(F)ccc21 | -21.96 |
| COc1nc(C)ccc1CNC(=O)NC(C)Cc1c(C)nn(C)c1C (stereo not drawn) | -7.556 |
| CN(C[C@@H]1CCC[C@@H]2CN(c3ncccn3)C[C@@H]21)C1CC1.O=C(O)C(F)(F)F | 9.93 |
| CC(c1ccccn1)N(C)Cc1ccc(CCC(C)(C)O)cc1 (stereo not drawn) | 6.636 |
| CCCC1(NC(=O)C(c2ccc(F)cc2)N(C)C)CC1 (stereo not drawn) | 19.19 |
| Cc1ccoc1C(=O)N1CC[C@H]2C[C@H](c3nnc(C4CC4)o3)O[C@@H]2C1 | 102.2 |

| SMILES | Percent Effect [%] |
| --- | --- |
| CCc1nc(N2CCCC(CCCOC)C2)c2cnn(C)c2n1 (stereo not drawn) | 108.6 |
| CC(C)CNc1cc(-c2c[nH]nc2C2CCN(C(=O)C3CC3)C2)ccn1 (stereo not drawn) | 239.9 |
| O=C(O)C(F)(F)F.O=C(O)C(F)(F)F.O=C(O)CN1CCC(F)(F)C2(CCN(c3ccccc3)C2)C1 (stereo not drawn) | -5.23 |
| Cc1ccc(CN2CCC(F)(F)C3(CCN(c4cnccn4)C3)C2)o1.O=C(O)C(F)(F)F.O=C(O)C(F)(F)F (stereo not drawn) | 15.24 |
| N#Cc1ccc(N2CCC3(CC2)CC(N2CCOCC2)CO3)cc1.O=C(O)C(F)(F)F (stereo not drawn) | 99.84 |
| Cn1cc(C(=O)NC2CCCC2)c(-c2cccnc2)n1 | 1.647 |
| Cc1cc(C)n(CC2CCCCN2CC(=O)Nc2nccs2)n1 (stereo not drawn) | -11.15 |
| CN1CCOC(CN(C(=O)CC2CCCC2)c2nccs2)C1 (stereo not drawn) | -0.02384 |
| CCc1nsc(N2CCCN(C(=O)c3ccc(OC)cc3)CC2)n1 | 4.92 |
| COC[C@]1(O)CCN(C(=O)c2ccc(CN(C)C)o2)CC1(C)C | -8.345 |
| CN1CCOC(CNCc2csc(C3CCCC3)n2)C1 (stereo not drawn) | 96.75 |
| Cc1ccc(C)c(C(=O)Nc2ccc(OC3CCN(C)CC3)cc2)c1 | -4.844 |
| CCN(C)CC(=O)N1CCc2nc(NC)nc(C(=O)N3CCCC3)c2C1 | 92.7 |
| Cc1cccc(NC(=O)CN(C)C(=O)c2scnc2C)n1 | 117.3 |
| CN(C(=O)C1CCOCC1)[C@@H]1CCC[C@@H](N2CCCC2)[C@@H]1O | 75.81 |
| O=C1CNCC(C(=O)N2CC(Oc3ccccc3Cl)C2)N1 (stereo not drawn) | -5.2 |
| CS(=O)(=O)c1nnc(NC(=O)CCc2cc(F)ccc2F)[nH]1 | -16.39 |
| Cc1nccn1CC1CCCN(C(=O)c2cnn(C)c2)C1 (stereo not drawn) | 93.77 |
| Cn1ccnc1CN1CCCCC1c1nc(-c2ccccc2)no1 (stereo not drawn) | 18.03 |
| Cc1nnc(CN(Cc2ccc(Cl)c(Cl)c2)C2CC2)o1 | 12.83 |
| CCCc1cc(C(=O)N2C[C@H]3CCC[C@@]3(CO)C2)[nH]n1 | 14.56 |
| CC(=O)Nc1cc(C(=O)N2CCOCC2c2ccc(C)o2)ccc1F (stereo not drawn) | -2.563 |

| SMILES | Percent Effect [%] |
| --- | --- |
| Cn1c(CN2CCCC2)nnc1C1CCCN(C(=O)C2CCOCC2)C1 (stereo not drawn) | -15.35 |
| Cc1noc(C)c1C(=O)NCCN1CCN(S(C)(=O)=O)CC1 | 1.414 |
| CC1CCCN(S(=O)(=O)NCCN/C(O)=C2/N=CC=CC2=O)C1 (stereo not drawn) | -6.366 |
| O=C(c1ccccc1C(F)(F)F)N1CC[C@@H](N2CCC(O)CC2)[C@H](O)C1 | -4.117 |
| CC(C)(C)S(=O)(=O)c1ccc(N2CCN(c3ccccn3)CC2)nn1 | 14.84 |
| NC(=O)CC1CCN(C(=O)NCc2ccccc2-n2cccn2)CC1 | 4.172 |
| Cc1nc(CNCc2c(C)nn(C)c2N2CCOCC2)cs1 | -13.32 |
| Cc1nc(C)n(CC(=O)N2CCCC(c3nc(C)n4c(C)csc34)C2)n1 (stereo not drawn) | 71.32 |
| O=C(c1ccc[nH]1)N1CCCn2cnc(COCC3CC3)c2C1 | -13.58 |
| COc1ccc(CC(=O)N2CC[C@H](CO)[C@H](O)C2)c(OC)c1 | 2.348 |
| CC(C)c1nc(CN(C)C(=O)CNS(=O)(=O)c2cccs2)no1 | -26.42 |
| O=C(NC[C@H]1CCCC[C@H]1O)c1ccc2nc(-c3ccco3)[nH]c2c1 | 114.7 |
| CCc1ncc(CN2CCCN(CC3CC3)C(C(C)C)C2)cn1 (stereo not drawn) | -1.309 |
| CCC(C)NC(=O)Cn1ncc2c1c(C)nn2CC (stereo not drawn) | 78.16 |
| O=C(NC1CCc2c(ccc(=O)n2CC2CC2)C1)c1ccsc1 (stereo not drawn) | 1.111 |
| CC(C)c1ncc(CN2C[C@@H](CN3CCC(CO)CC3)[C@@H](CO)C2)cn1 | 1.413 |
| CCc1nc(C)c([C@H]2CN(C)C[C@@H]2C(=O)NCc2ccccn2)[nH]1 | -14.52 |
| CCS(=O)(=O)c1ccc(CNc2c(Cl)cccc2C#N)cc1 | -6.207 |
| Cn1ccc(C(=O)N2C[C@@H]3CCN(c4cccnc4)C[C@@H]3C2)n1.O=C(O)C(F)(F)F | -11 |
| COc1ccc(Oc2cncc(C3CCCN3C(C)=O)n2)cc1 (stereo not drawn) | -16.34 |
| COC(C)(C)CC(C)NCc1nncn1C1CCCCC1 (stereo not drawn) | -17.97 |
| CC(C)CCN1CCc2[nH]nc(C(=O)N3CC=CC3)c2C1.O=C(O)C(F)(F)F.O=C(O)C(F)(F)F | -3.7 |

| SMILES | Percent Effect [%] |
| --- | --- |
| c1cc(CNCC2CNc3ccnn3C2)cc(N2CCCCC2)n1 (stereo not drawn) | 12.93 |
| N#Cc1ccc(C(=O)N2CCCC3(C=Cc4ccccc4O3)CC2)cn1 (stereo not drawn) | 6.705 |
| CN(C)C(=O)COC[C@]12COC[C@H]1CN(C1CCCC1)C2.O=C(O)C(F)(F)F | 91.16 |
| CC(C#N)CN(C)C(=O)CCNC(=O)OC(C)(C)C (stereo not drawn) | 95.62 |
| CCCN1CCc2[nH]cnc2C12CCN(C(=O)CCn1cccn1)CC2 | -44.41 |
| CC(NCc1cccc(COC2CCCC2)c1)c1cnn(C)c1 (stereo not drawn) | 126.5 |
| Cc1cc(NC(=O)Nc2ccc3c(ccn3CCN(C)C)c2)n(C)n1 | 0.0592 |
| Cc1nc(C)n(CC2CN(Cc3nccs3)Cc3nccn3C2)n1.O=C(O)C(F)(F)F (stereo not drawn) | -6.636 |
| C[S+]([O-])c1cccc(NC(=O)N(CCC#N)Cc2ccccn2)c1 (stereo not drawn) | -5.424 |
| CC(C)CC(=O)N1CCC2(CC1)NC(=O)[C@H]1CN(C(=O)N(C)C)C[C@H]12 | -16.51 |
| CC(C)OCCN1CCC(Nc2nccnc2C#N)CC1 | 120.8 |
| CCc1ccc(NC(=O)CCN2CC(n3nc(C)cc3C)C2)cc1 | 87.75 |
| c1cc2nccc(CC3CCCN(Cc4ncc[nH]4)CC3)c2cn1 (stereo not drawn) | 3.513 |
| CN(Cc1ccco1)C(=O)Nc1ccc(=O)n(C)c1 | 2.905 |
| CC(CNS(=O)(=O)CCCC#N)c1ccsc1 (stereo not drawn) | -6.761 |
| Cc1nc2ccccc2nc1CN(C)CC1CCCN1c1cccnn1 (stereo not drawn) | 5.031 |
| CCNC(=O)NC(C)(C)C(=O)NCc1cccc(N2CC=CC2)c1 | 1.796 |
| Cc1ccc(CN2CCN(c3ncccc3Cl)CC2CCO)cc1 (stereo not drawn) | -15.14 |
| CC(C)c1ccc(OCn2ccc(C(=O)N3CCCC3)n2)cc1 | -7.702 |
| CN(C)c1ccc(C(=O)N2CCCC2c2ccc(Cl)cc2)nn1 (stereo not drawn) | -0.3166 |
